# The whole screen tested about 320,000 compounds, of which about 2,100 (0.66%) were called active. Roughly 53% stayed inconclusive and do not appear here. The call rests on the fitted dose curve; in most records, active means well fitted inhibition curve with a large enough effect in the signal ratio, with a control signal flat (not every such curve was filed as active); inconclusive means small, poorly fitted or top-dose-only effect, or effect the other way, or a change in a side signal; inactive means flat fitted curve, though single readings scatter; the % refers to the signal ratio. What follows is part of a selection rich in actives, with near analogues and random picks from the rest.
# Test: qHTS Assay for Lipid Storage Modulators in Drosophila S3 Cells;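 on cell number change: cells counted by Cell Tracker Red CMTPX staining in the red channel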; on lipid storage change, negative = inhibition: on the % scale 0 is the no-effect control and ±100 the full control effect
# Settings: BODIPY lipid droplet fluorescence, 18-24 h, cells fed with added oleic acid; cell number change: measured here: cell count max response; series mostly up to 46.1 µM; lipid storage change, negative = inhibition: at the top concentration
# Summary of the method: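 Drosophila S3 cells loaded with oleic acid (400 uM, as added) and compounds at several concentrations; lipid droplets imaged by 488-nm laser-scanning cytometry, 500–530 nm intensity and object ratio to cell channel. Percent activity normalized to 20 uM Triacsin C.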
# Potency means the concentration at half of the fitted maximal effect.
SMILES,Potency,cell number change,outcome,"lipid storage change, negative = inhibition"
CC(=O)Nc1cccc(C(=O)NCCc2ccco2)c1,–,7.92%,–,20.2% (inactive)
Cc1ccc(NC(=O)C2(N(C(=O)Cn3nnnc3N)c3ccc(C)cc3)CCCCC2)cc1,–,-7.84%,inactive,–
Cc1cccc(NC(=O)N2CCCC(CNC(=O)c3ccccc3Cl)C2)c1C (stereo not drawn),20.6 µM (active),-15%,–,–
CCn1nc(C)cc1C(=O)NC1CCCc2c1cnn2-c1ccc(C)c(C)c1 (stereo not drawn),–,-8.5%,inactive,–
COc1ccc(Cn2nnnc2CN(Cc2cc3cccc(C)c3[nH]c2=O)C2CCCC2)cc1,–,-3.93%,–,-1.09% (inactive)
O=C(NCCS(=O)(=O)c1ccc(Br)cc1)c1ccccc1,–,14%,–,-10.3% (inactive)
COC(=O)c1ccccc1NC(=O)CNc1ccc(F)c(S(=O)(=O)N2CCOCC2)c1,3.26 µM (active),0.245%,–,–
CCn1cc(C2=NOC(C(=O)Nc3ccc4c(c3)OCO4)C2)c(C)n1 (stereo not drawn),7.31 µM (active),-25.4%,–,–
Cc1nc2c(sc(=S)n2Cc2ccco2)c(=O)n1CC(=O)Nc1ccccc1Cl,–,8.56%,inactive,–
CCCc1nnc(NC(=O)CCS(=O)(=O)c2ccccc2)s1,1.46 µM (active),3.42%,–,–
CCOc1ccccc1NC(=S)NC1CC2CCC1C2 (stereo not drawn),–,6.16%,–,8.44% (inactive)
Cc1cc(=O)oc2cc(Oc3ccc(C(N)=O)cc3[N+](=O)[O-])ccc12,–,5.31%,inactive,–
Cc1ccc(SCC(=O)OCc2csc(CC(=O)Nc3ccccc3C)n2)cc1C,–,-3.61%,–,12.3% (inactive)
COC(=O)c1ccc(CSc2nc3ccccc3c(=O)n2N)cc1,–,-1.8%,inactive,–
Cc1ccc(C)c(NC(=S)NCc2cccs2)c1,–,-1.36%,–,-0.72% (inactive)
O=C(c1ccc(NS(=O)(=O)c2cccc([N+](=O)[O-])c2)cc1)N1CCN(C(=O)c2ccco2)CC1,9.2 µM (active),1.34%,–,–
Cc1ccc(N=Nc2ccc3ccccc3c2O)cc1,0.058 µM (active),1.47%,–,–
O=C(CSc1nc2ccc([N+](=O)[O-])cc2[nH]1)NC1CCCC1,–,16%,–,4.94% (inactive)
CN(C)S(=O)(=O)c1ccc2c(c1)nc(CCC(=O)NCc1ccc(Cl)cc1)n2C,–,-1.78%,–,-6.65% [at 9.22 µM] (inactive)
NNC(=O)c1ccc2[nH]c3c(c2c1)CCCC3,–,7%,–,6.92% (inactive)
CCOc1ccc(CCNC(=O)c2ccc(OCc3c(C)noc3C)cc2)cc1OCC,11.6 µM (active),14.1%,–,–
CSc1ncc2c(n1)-c1cc(C)ccc1SC2,–,-11.4%,inactive,–
O=C(Nc1ccccc1N1CCN(C(=O)c2ccccc2)CC1)c1ccc([N+](=O)[O-])o1,8.2 µM (active),11.7%,–,–
CC(=O)Nc1ccc(S(=O)(=O)N2CCN(CC3CC4C=CC3C4)CC2)cc1 (stereo not drawn),–,5.59%,–,4.11% (inactive)

SMILES,Potency,cell number change,outcome,"lipid storage change, negative = inhibition"
CCN(CC(=O)Nc1ccccc1OC)C(=O)C1CCCC1,–,-11%,inactive,–
CC(C)c1nc2sc3c(=O)[nH]c(=S)[nH]c3c2c2c1CCC2,20.6 µM (active),5.1%,–,–
Cc1nn(CCCC(=O)NCc2ccc(Cl)cc2)c(C)c1[N+](=O)[O-],–,–,–,4.65% (inactive)
COc1ccc(C(=O)Nc2ccc3[nH]c(-c4cccc(OC)c4)cc(=O)c3c2)cc1,–,4.73%,–,-2.62% (inactive)
CC(=O)c1c(C)[nH]c(C(=O)Nc2nccs2)c1C,–,5.23%,–,-1.32% (inactive)
O=C(NCC(c1ccccc1Cl)N1CCCC1)C1CCN(C(=O)Nc2ccccc2)CC1 (stereo not drawn),6.51 µM (active),-29.1%,–,–
O=C(NCc1ccccc1)c1cc(-c2cccc(O)c2)on1,–,9.36%,–,10.5% (inactive)
CC(CC(=O)N1CCN(c2ccccc2)CC1)S(=O)(=O)c1ccc2c(c1)NC(=O)CS2 (stereo not drawn),–,-1.91%,inactive,–
CC12CCC(C(=O)Nc3ccccc3)(C(Br)C1=O)C2(C)C (stereo not drawn),–,-7.13%,inactive,–
COC(c1ccccc1)c1nnc(CCC(=O)N2CCCCCCC2)o1 (stereo not drawn),–,7.76%,inactive,–
COC(=O)COc1ccc(S(=O)(=O)Nc2ccc(C(N)=O)cc2)cc1,–,10.2%,–,-14.2% (inactive)
O=C(Cc1ncc(C(F)(F)F)cc1Cl)NNc1cccc(F)n1,–,2.59%,–,-0.459% (inactive)
COC(=O)[C@@H](NC(=O)Nc1ccc(OC)cc1)C(C)C,–,-11.6%,inactive,–
O=C1CCCC(O)=C1N=Nc1c(Cl)cc(Cl)cc1Cl,–,2.67%,–,17.9% (inactive)
S=C(Nc1ccccn1)NC1CCCCC1,–,-4.33%,–,22.6% (inactive)
Cc1cccc(NC(=O)CC2C(=O)NC3CCCCC3N2C(=O)c2ccccc2Cl)c1 (stereo not drawn),–,7.35%,–,-5.97% (inactive)
Cc1ccc(NC2CCCN(C(=O)CN3C(=O)c4ccccc4C3=O)C2)cc1C (stereo not drawn),–,5.05%,–,18.6% (inactive)
CCOC(=O)C1=C(Nc2ccc(Br)cc2)CC(C)(O)C(C(=O)OCC)C1c1ccccc1 (stereo not drawn),–,1.29%,–,-2.2% (inactive)
CCN(CC)c1ccc(/C=N/N2CC(=O)NC2=S)cc1,0.291 µM (active),-17.5%,–,–
COc1ccc(OC)c(S(=O)(=O)N2CCC(C(=O)N3CCCCCC3)CC2)c1,–,10.5%,–,-21.6% (inactive)
O=C(NC1CCCCC1)C1CCN(C(=O)c2ccccc2Cl)CC1,–,-4.35%,–,-5% (inactive)
O=C(COC(=O)c1ccc(NS(=O)(=O)c2ccc(F)c(F)c2)cc1)NCC1CCCO1 (stereo not drawn),–,10.2%,–,9.43% (inactive)
O=C(Cc1ccccc1)N/N=C/c1ccc[nH]1,–,7.79%,–,1.93% (inactive)
